In PubChem BioAssay AID862 (The Scripps Research Institute Molecular Screening Center, 2007) one finds inhibition data, which are given here for 67 molecules.

About 1,700 (0.89%) of roughly 190,000 compounds were called active. Many of the other results were omitted from the sample, so actives are more common in it than they were. Values without a mark were called inactive.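 The calls were made as follows: active = inhibition above the mean inhibition across all screened compounds plus 3 SD (cut at about 44% in these data); inactive = the rest.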

This experiment is described as follows: blockers of STAT3 transcriptional signaling – U3A cells, luciferase, luminescence, MLSCN library, primary screen (AID 862).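 Also: 0% = DMSO only wells and 100% = 100 µM nifuroxazide control wells.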 The conditions noted are these: IL-6 STAT3-luciferase reporter, at 5.5 µM, active compounds read high, host cell line lacks STAT1.
With `COc1ccc(NC(=O)CSc2nc(C)cs2)cc1`, the inhibition was 10.5%.

On to `CN(CC(=O)Nc1cccc(F)c1)CC(=O)Nc1cccc([N+](=O)[O-])c1`, for which the inhibition is -4.2%.

Take `Cn1c(CNC(=O)C(C)(C)C)nc2ccccc21`: the inhibition is 15.4%.

`CCOC(=O)CN/C=C(\C#N)c1ccc(F)cc1`: the inhibition was -0.6%.

On to `N=c1n(CCc2ccccc2)c2ccccc2n1Cc1ccccc1F`, for which the inhibition was 0.2%.

As to `Cc1ccc(NC(=O)Nc2ccccc2)c(Br)c1`, the inhibition was 16.3%.

For `Cc1csc(=NC(=O)c2ccccc2)n1CCO`, the inhibition was 0.5%.

For `CN(c1ccc2nc3ccccc3c(=O)n2n1)C1CCCCC1`, the inhibition is 105% (active).

In the case of `N#Cc1nc(-c2ccc(OCc3ccccc3)cc2)oc1NCCCN1CCOCC1`, the inhibition was 14.7%.

Take `Cn1c(CCCOc2ccc(Cl)cc2Cl)n[nH]c1=S`: the inhibition is 9.7%.

In the case of `O=C(NCCSCc1ccccc1)c1ccc(Cl)c(S(=O)(=O)N2CCOCC2)c1`, the inhibition was 21%.

For `COc1cccc(-c2nc3cc(C)ccc3o2)c1`, the inhibition is 45% (active).

As to `COc1ccc(NS(=O)(=O)c2ccc(NC(=O)c3ccc(N(C)S(C)(=O)=O)cc3)cc2)cc1`, the inhibition is 60.1% (active).

On to `Cc1ccc(CN(Cc2cccnc2)C(=S)Nc2cccc(Cl)c2C)cc1`, for which the inhibition is 9.3%.

Regarding `Nc1ccc(-c2nnc(-c3ccc(-c4ccccc4)cc3)o2)cc1`, the inhibition is -2.7%.

For the molecule `C/C(=N\NC(=O)CSc1nc2ccccc2c(=O)n1-c1ccccc1C)c1cccs1`, the inhibition was -9.1%.

For the molecule `Cc1cccc(C)c1Nc1nnc(SCC(=O)Nc2sccc2C#N)s1`, the inhibition was 6.5%.

For `S=c1[nH]nc(/C=C/c2ccccc2)o1`, the inhibition was -4.3%.

`Cc1noc(NS(=O)(=O)c2ccc(N/C=C/C(=O)c3ccccc3)cc2)c1C`: the inhibition was -6.5%.

For the molecule `Cc1ccc(Nc2ccccc2N)cc1`, the inhibition is 69.5% (active).

On to `COc1ccc(C(=O)Nc2ccccc2C(=O)N/N=C/c2ccccc2OC)cc1`, for which the inhibition was 1.8%.

Regarding `CCOC(=O)CNC(=O)CSc1ccc2nnc(-c3cccnc3)n2n1`, the inhibition is -10.3%.

For `CCn1c(/C=C/c2ccc([N+](=O)[O-])o2)nc2ccccc2c1=O`, the inhibition is 25.7%.

With `CCOc1ccc(N2C(=O)Nc3ccccc3C2(O)C(=O)NCc2ccco2)cc1` (configuration not stated), the inhibition was 4.6%.

As for `Cc1cc(C)cc(OCC(=O)Nc2ccc(S(=O)(=O)Nc3ccccn3)cc2)c1`, the inhibition is -0.1%.

With `COc1cc(/C=N/NC(=O)c2ccccc2)ccc1OS(=O)(=O)c1ccccc1`, the inhibition was 1.7%.

Turning to `c1ccc(-c2cc(N3CCCCC3)c3ccccc3n2)cc1`, the inhibition is 9.3%.

On to `CSC(=S)N/N=C/c1c[nH]c2ccccc12`, for which the inhibition is -10.1%.

Regarding `CCSc1nnc(NC(=O)Cc2ccccc2OC)s1`, the inhibition was 1.7%.

Turning to `Nc1nnc(SCn2nnc3ccccc3c2=O)s1`, the inhibition was 9.1%.

`COc1cc(SC)ccc1C(=O)Nc1nc(C)cs1`: the inhibition is 111% (active).

On to `Cc1cccc(C(=O)OC(C)CN2CCN(C)CC2)c1` (configuration not stated), for which the inhibition is 6.7%.

`COc1ccc(OCc2cccc(C(=O)N3CCCC3)c2)cc1`: the inhibition was 29%.

For the molecule `Cc1ccc(-c2nc3ccccc3[nH]2)cc1N`, the inhibition was -19.1%.

As to `Cc1ccc(Cl)cc1NC(=O)C1CCN(S(C)(=O)=O)CC1`, the inhibition is -0.1%.

Regarding `COc1ccc(Nc2nc(-c3ccccc3)cs2)cc1`, the inhibition is -10.2%.

For the molecule `CN(Cc1cccnc1)C(=O)c1cc(COc2ccc3ncccc3c2)on1`, the inhibition is 79.1% (active).

Take `COc1cc(SC)ccc1C(=O)NCCOc1ccccc1Cl`: the inhibition is -8.5%.

Regarding `Cc1noc(C)c1COc1cccc(C(=O)Nc2cccnc2)c1`, the inhibition was 14.6%.

As to `CCN(CC)c1ccc(/C=N/Nc2nc(C)cc(C)n2)c(O)c1`, the inhibition is 16%.

For the molecule `Cn1c(N)c(C(=O)COC(=O)/C=C/c2ccc(OC(F)F)cc2)c(=O)n(C)c1=O`, the inhibition was 26.3%.

Turning to `c1ccc(-n2ncc3c(N4CCCC4)ncnc32)cc1`, the inhibition was 46.7% (active).

On to `CC(C)(CNC(=O)c1ccc(Cl)c(S(=O)(=O)N2CCc3ccccc3C2)c1)N1CCOCC1`, for which the inhibition was 49.5% (active).

As to `O=C(NCc1ccccc1Cl)C1CCN(S(=O)(=O)N2CCOCC2)CC1`, the inhibition is 2.3%.

Turning to `O=C(Nc1ccn(Cc2ccccc2)n1)c1cccc(F)c1`, the inhibition is 12.5%.

Turning to `COc1cc(NC(=O)CN(C)S(=O)(=O)c2ccc3nc(C)sc3c2)cc(OC)c1`, the inhibition was 0.9%.

As to `Cc1ccc2[nH]c(=O)c(CN3CCCCC3)c(-c3ccccc3)c2c1`, the inhibition was 8.1%.

As for `COC(=O)c1sc2[nH]c(=S)n(N)c(=O)c2c1C`, the inhibition was 8.3%.

For the molecule `COc1ccc(CCNC(=O)Cn2c(=O)n(CC3CCCO3)c(=O)c3ccccc32)cc1OC` (configuration not stated), the inhibition was 10.4%.

Take `O=c1c2ccccc2nc2n1C(CSc1ccc(F)cc1)CN2` (configuration not stated): the inhibition was -2.2%.

For the molecule `O=C(c1cc(=O)c2ccccc2o1)N1CCN(c2ccccc2)CC1`, the inhibition was 4.4%.

For the molecule `O=C(O)c1cccc(NC(=S)N/N=C/c2c[nH]c3ccccc23)c1`, the inhibition is 73.2% (active).

For `O=C(CN1CCN(c2ccccn2)CC1)N1CCc2ccccc21`, the inhibition is 1.6%.

Turning to `O=c1[nH]c(CCl)nc2cc(-c3ccc(Cl)cc3)sc12`, the inhibition was 51.2% (active).

Take `COCCC(=O)Nc1ccc2c(c1)CN(C(=O)CCOC)CC2`: the inhibition is -5.3%.

As to `Clc1cccc(-c2nc(NCC3CCCO3)c3ccccc3n2)c1` (configuration not stated), the inhibition is 15.5%.

For the molecule `N=C(N)SCc1cccc2ccccc12`, the inhibition is 47.8% (active).

Regarding `Cn1nnnc1SCC(=O)Nc1nc2ccccc2s1`, the inhibition was -2.9%.

For `Brc1ccc(-c2csc(N/N=C/c3ccc4c(c3)OCO4)n2)cc1`, the inhibition was 5%.

For `Cc1cc2nc(-c3ccc(NC(=O)c4cccnc4)cc3)oc2cc1C`, the inhibition was 7.8%.

For the molecule `Cc1ccc(-c2cn3cc([N+](=O)[O-])ccc3n2)cc1`, the inhibition was 86.6% (active).

With `Cc1cc(N/C=C\C(=O)c2ccc(Cl)c(Cl)c2)no1`, the inhibition was -7.8%.

As for `O=C(OCC(=O)c1cccs1)c1ccc([N+](=O)[O-])o1`, the inhibition is 0.6%.

Turning to `COc1ccc(-c2cn3ccsc3n2)cc1`, the inhibition was 28.9%.

Consider `CCCn1nc(C(=O)Nc2ccc3nc(C)sc3c2)c2ccccc2c1=O`, for which the inhibition is 0.8%.

Turning to `CC1CC(C)CN(CCC(=O)Nc2ccc3c(c2)CCC3)C1` (configuration not stated), the inhibition was 3.9%.

For `COc1ccc(-c2noc(-c3cccc(OC)c3OC)n2)cc1OC`, the inhibition is 9.5%.

As a reminder, the inhibition is the relative decrease from the control value, in per cent.
